According to PubChem BioAssay (NCI):
Compounds without any hit were thinned out: in the full panel of roughly 79,000, 15% have a hit. Activity calls are given as the source filed them. Rule as the data show it: active = growth inhibition above about 70%; inactive = the rest.

Assays:
[1] = NCI Yeast Anticancer Drug Screen. Data for the rad52 strain (AID 147);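 also: 0% = growth of vehicle-treated control cultures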; conditions: S. cerevisiae rad52 mutant growth inhibition, stronger effect = higher value
Method in brief: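 Vehicle-treated cultures served as the reference for growth inhibition of compound-exposed yeast bearing a DNA repair mutation.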

[2] = NCI Yeast Anticancer Drug Screen. Data for the wt1 strain (AID 149);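 also: 0% = growth of vehicle-treated wt1 cultures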; conditions: S. cerevisiae wt1 strain (SPY 50644) growth inhibition, stronger effect = higher value
Method in brief: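 Each compound is tested on wt1 yeast and the loss of growth versus vehicle gives the inhibition value.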

[3] = NCI Yeast Anticancer Drug Screen. Data for the rad50EPP+ strain (AID 151);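 also: 0% = growth of vehicle-treated control cultures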; conditions: S. cerevisiae rad50 mutant strain, stronger effect = higher value
Method in brief: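 In this screen, rad50EPP+ yeast were exposed to compounds. Growth inhibition was scored against vehicle-treated controls.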

[4] = NCI Yeast Anticancer Drug Screen. Data for the mgt1 strain (AID 153); conditions: S. cerevisiae mgt1 mutant growth inhibition, stronger effect = higher value
Method in brief: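 mgt1 strain exposed; growth vs vehicle control recorded as inhibition.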

[5] = NCI Yeast Anticancer Drug Screen. Data for the rad50 strain (AID 155);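 also: 0% = growth of vehicle-only cultures of the same strain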; conditions: S. cerevisiae rad50 strain growth inhibition, stronger effect = higher value
Method in brief: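 Vehicle-treated cultures provide the reference for the growth inhibition reported for compound-exposed, repair-deficient yeast.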

[6] = NCI Yeast Anticancer Drug Screen. Data for the mec2-1 strain (AID 157); conditions: S. cerevisiae mec2-1 strain, stronger effect = higher value
Method in brief: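 Vehicle-treated cultures served as reference for growth inhibition of compound-exposed mec2-1 yeast.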

[7] = NCI Yeast Anticancer Drug Screen. Data for the rad14 strain (AID 159);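 also: 0% = growth of vehicle-treated control cultures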; conditions: S. cerevisiae rad14 strain growth inhibition, stronger effect = higher value
Method in brief: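 Inhibition of growth is reported for a repair-deficient yeast mutant following compound treatment, calculated relative to cultures that received vehicle.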

[8] = NCI Yeast Anticancer Drug Screen. Data for the sgs1 mgt1 strain (AID 161);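 also: 0% = growth of cultures given vehicle only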; conditions: S. cerevisiae sgs1 mgt1 strain, stronger effect = higher value
Method in brief: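 Mutant yeast exposed to compound; growth scored against vehicle-only wells.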

[9] = NCI Yeast Anticancer Drug Screen. Data for the CLN2oe strain (AID 163);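 also: 0% = growth of vehicle-only control cultures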; conditions: S. cerevisiae CLN2oe strain, stronger effect = higher value
Method in brief: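 Inhibition relative to vehicle-treated yeast is reported. Cells: strain with genetic alteration in cell-cycle control, grown with compound.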

[10] = NCI Yeast Anticancer Drug Screen. Data for the bub3 strain (AID 167); conditions: S. cerevisiae bub3 mutant strain, stronger effect = higher value
Method in brief: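 Mutant yeast screening strain plus compound; vehicle-treated cultures serve as the 0% inhibition reference.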

[11] = NCI Yeast Anticancer Drug Screen. Data for the wt2 strain (AID 169); conditions: S. cerevisiae wt2 strain growth inhibition, stronger effect = higher value
Method in brief: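 Inhibition of yeast growth was determined after compound treatment, normalised to controls receiving only vehicle.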

[12] = NCI Yeast Anticancer Drug Screen. Data for the mlh1 strain (AID 171);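 also: 0% = growth of vehicle-treated control cultures of the same strain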; conditions: S. cerevisiae mlh1 strain growth inhibition, stronger effect = higher value
Method in brief: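 Vehicle-normalised growth inhibition of a repair- or checkpoint-altered yeast strain following compound treatment.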

[13] = NCI Yeast Anticancer Drug Screen. Data for the sgs1 strain (AID 173);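 also: 0% = growth of vehicle-only control cultures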; conditions: S. cerevisiae sgs1 mutant, stronger effect = higher value
Method in brief: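 Screen format: yeast with repair or checkpoint alterations, compound exposure, growth read relative to vehicle.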

[14] = NCI Yeast Anticancer Drug Screen. Data for the mlh1 rad18 strain (AID 175); conditions: S. cerevisiae mlh1 rad18 strain growth inhibition, stronger effect = higher value
Method in brief: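 Vehicle-treated cultures served as the reference for growth inhibition in a yeast strain carrying DNA damage repair alterations exposed to each compound.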

[15] = NCI Yeast Anticancer Drug Screen. Data for the rad18 strain (AID 177); conditions: S. cerevisiae rad18 mutant growth inhibition, stronger effect = higher value
Method in brief: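 Test articles were incubated with altered yeast defective in DNA damage repair. Results are given as inhibition of growth versus vehicle.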

[16] = NCI Yeast Anticancer Drug Screen. Data for the cln2 rad14 strain (AID 165);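 also: 0% = growth equal to vehicle treated cultures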; conditions: S. cerevisiae cln2 rad14 strain, stronger effect = higher value
Method in brief: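 Each compound was tested on cln2 rad14 yeast. Inhibition of growth was calculated against vehicle-exposed controls.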

[17] = at 5.0 µM (retest, dose inferred, filed as 0.5)
[18] = at 50.0 µM (retest, dose inferred, filed as 5.0)

Measured: growth inhibition

CC(C)OP(=O)(OC(C)C)C(=NCCO)NNc1ccc([N+](=O)[O-])cc1
active: [1]; at 100.0 µM 79% | [3]; at 33.0 µM 93% | [3]; at 100.0 µM 94% | [4]; at 100.0 µM 74% | [5]; at 50.0 µM 86% | [5]; at 100.0 µM 91% | [8]; at 50.0 µM 85% | [9]; at 100.0 µM 90% | [10]; at 33.0 µM 94% | [10]; at 100.0 µM 95% | [12]; at 100.0 µM 87% | [13]; at 11.0 µM 71% | [13]; at 33.0 µM 95% | [13]; at 100.0 µM 95% | [14]; [18] 96% | [14]; at 50.0 µM 72.9% | [15]; at 100.0 µM 91%
inactive: [1]; at 1.2 µM 8% | [1]; at 3.7 µM 3% | [1]; at 11.0 µM 14% | [1]; at 33.0 µM 31% | [2]; at 1.2 µM -6% | [2]; at 3.7 µM 1% | [2]; at 11.0 µM 6% | [2]; at 33.0 µM 7% | [2]; at 100.0 µM 29% | [3]; at 1.2 µM -2% | [3]; at 3.7 µM 34% | [3]; at 11.0 µM 69% | [4]; at 1.2 µM -34% | [4]; at 3.7 µM -34% | [4]; at 11.0 µM -32% | [4]; at 33.0 µM 0% | [5]; at 1.2 µM -5% | [5]; at 3.7 µM -3% | [5]; [17] 8% | [5]; at 11.0 µM 24% | [5]; at 33.0 µM 59% | [5]; [18] 64% | [6]; at 1.2 µM -23% | [6]; at 3.7 µM -16% | [6]; [17] -2% | [6]; at 11.0 µM -19% | [6]; at 33.0 µM 20% | [6]; [18] 33% | [6]; at 50.0 µM 28.1% | [6]; at 100.0 µM 40% | [7]; at 1.2 µM -10% | [7]; at 3.7 µM 3% | [7]; at 11.0 µM 4% | [7]; at 33.0 µM 3% | [7]; at 100.0 µM 42% | [8]; [17] 1% | [8]; [18] 23% | [9]; at 1.2 µM -17% | [9]; at 3.7 µM 3% | [9]; at 11.0 µM 4% | [9]; at 33.0 µM 44% | [10]; at 1.2 µM -15% | [10]; at 3.7 µM 22% | [10]; [17] 22% | [10]; at 11.0 µM 49% | [10]; [18] 62% | [10]; at 50.0 µM 56.7% | [11]; at 1.2 µM 1% | [11]; at 3.7 µM -3% | [11]; at 11.0 µM 8% | [11]; at 33.0 µM 26% | [11]; at 100.0 µM 50% | [12]; at 1.2 µM -18% | [12]; at 3.7 µM -22% | [12]; at 11.0 µM 3% | [12]; at 33.0 µM 46% | [13]; at 1.2 µM 24% | [13]; at 3.7 µM 39% | [14]; [17] 48% | [15]; at 1.2 µM 20% | [15]; at 3.7 µM 0% | [15]; at 11.0 µM 13% | [15]; at 33.0 µM 54%

CN(C)/C(=N/C(=S)Nc1ccccc1)SCc1ccccc1
active: [5]; [18] 70% | [5]; at 50.0 µM 99.2% | [6]; [18] 76% | [6]; at 50.0 µM 99.7% | [8]; [18] 91% | [8]; at 50.0 µM 99% | [16]; at 50.0 µM 98.8% | [10]; [18] 86% | [10]; at 50.0 µM 99.5% | [14]; [18] 76% | [14]; at 50.0 µM 97.7%
inactive: [1]; at 1.2 µM -3% | [1]; at 3.7 µM -4% | [1]; at 11.0 µM -2% | [1]; at 33.0 µM 6% | [1]; at 100.0 µM 12% | [2]; at 1.2 µM -2% | [2]; at 3.7 µM -3% | [2]; at 11.0 µM 0% | [2]; at 33.0 µM 6% | [2]; at 100.0 µM 6% | [3]; at 1.2 µM 0% | [3]; at 3.7 µM 1% | [3]; at 11.0 µM -5% | [3]; at 33.0 µM 1% | [3]; at 100.0 µM 13% | [4]; at 1.2 µM 1% | [4]; at 3.7 µM 2% | [4]; at 11.0 µM 4% | [4]; at 33.0 µM 11% | [4]; at 100.0 µM 16% | [5]; at 1.2 µM -5% | [5]; at 3.7 µM -5% | [5]; [17] -7% | [5]; at 11.0 µM -7% | [5]; at 33.0 µM 8% | [5]; at 100.0 µM 10% | [6]; at 1.2 µM -5% | [6]; at 3.7 µM -5% | [6]; [17] -1% | [6]; at 11.0 µM -4% | [6]; at 33.0 µM 10% | [6]; at 100.0 µM 16% | [7]; at 1.2 µM -4% | [7]; at 3.7 µM -5% | [7]; at 11.0 µM -2% | [7]; at 33.0 µM 13% | [7]; at 100.0 µM 18% | [8]; [17] 11% | [9]; at 1.2 µM -8% | [9]; at 3.7 µM -11% | [9]; at 11.0 µM -13% | [9]; at 33.0 µM -6% | [9]; at 100.0 µM -1% | [16]; [17] -15% | [16]; [18] 44% | [10]; at 1.2 µM -4% | [10]; at 3.7 µM -2% | [10]; [17] 6% | [10]; at 11.0 µM 3% | [10]; at 33.0 µM 8% | [10]; at 100.0 µM 14% | [12]; at 1.2 µM -2% | [12]; at 3.7 µM 0% | [12]; at 11.0 µM 3% | [12]; at 33.0 µM 11% | [12]; at 100.0 µM 20% | [13]; at 1.2 µM -3% | [13]; at 3.7 µM 0% | [13]; at 11.0 µM 7% | [13]; at 33.0 µM 25% | [13]; at 100.0 µM 30% | [14]; [17] -1% | [15]; at 1.2 µM -4% | [15]; at 3.7 µM -1% | [15]; at 11.0 µM 1% | [15]; at 33.0 µM 16% | [15]; at 100.0 µM 24%
